We go through 3 molecules from PubChem BioAssay AID651871 (Sanford-Burnham Center for Chemical Genomics, 2012).

Values joined by “and” are separate entries in the source; they are usually repeats but may differ in a detail not shown here. Equal entries are not always repeated.

In this experiment the test system is H9c2. The experiment in a line: cardiomyocyte survival under oxidative or metabolic stress – cell-based, panel, H9c2 and HL-1, ATP luminescence, set 2, SAR follow-up (AID 651871).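 Note: cells exposed to stressor for 2 h before ATP readout; reference of the scale not given here.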 The following applies: H9c2/HL-1 cardiomyocytes, 2-deoxyglucose stress, with 2-deoxyglucose; run 13, at 79 µM (top of the series).
Consider `COc1ccc2c(c1OC)C(=O)N1c3ccccc3C(=O)N(Cc3cccc(Cl)c3Cl)C21` (stereo not drawn), for which the activity (protection/inhibition) was 81.4% and 89.7% and -5.69%.

Turning to `CCOC(=O)c1cccc(NC(=O)CNC(=O)c2cc(-c3cc(OC)c(OC)c(OC)c3)nc3ccccc23)c1`, the activity (protection/inhibition) turned out to be 92.9%.

As for `COc1ccc2nc(-c3cc(OC)c(OC)c(OC)c3)cc(C(=O)NCC(=O)Nc3ccc(C(C)=O)cc3)c2c1`, the activity (protection/inhibition) was 86.7%.
